Assay results: PubChem BioAssay (NCI)
About 83,000 compounds went through this panel and 20% of them were active in at least one assay; those are over-represented in the sample as a whole.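 Cell lines were cultured in 96-well plates, exposed to a single compound concentration, and assessed for percent growth 48 hours later.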 Activity calls are given as the source filed them. How the source made its calls: active means growth percent below 10; inactive means the rest.

tested on: MDA-MB-468 breast; experiment: NCI-60 one-dose screen, 48 h (100 = growth as untreated, 0 = no growth, -100 = all killed); conditions: 10 µM unless noted

Row | SMILES | growth
1 | C=CC(=O)NCc1cccc(Nc2ncc(Br)c(NCCCNC(=O)C3CCC3)n2)c1 | -80.4% (active)
2 | COc1ccc(C(=O)Nn2c(NCC(=O)N3c4ccccc4Sc4ccccc43)nnc2-c2ccc(O)cc2)cc1 | 107% (inactive)
3 | Clc1ccc(Nc2nccc(Nc3ccc4[nH]ncc4c3)n2)cc1 | 33.6% (inactive)
4 | Cc1nc2c(O)cccc2cc1CO | 95.2% (inactive)
5 | CN1C(=O)N(C)C2Nn3c(s/c(=C4\C(=O)N(CCc5ccccc5)c5ccccc54)c3=O)=NC21 (stereo not given) | 39% (inactive)
6 | C#CCOC(=O)[C@@H]1CCCN1CC#C | 75.4% (inactive)
7 | O=C(O)CC1Cc2ccccc2C1C(=O)O (stereo not given) | 106% (inactive)
8 | CCCC(CCC)NCC(O)c1cc(-c2ccc(C(F)(F)F)cc2)nc(C(F)(F)F)c1 (stereo not given) | -91.6% (active)
9 | C/C=C/C/C=C/[C@H](C)C[C@H](O)[C@@H]1C[C@@H]2O[C@H]2/C=C/[C@H](O)[C@@H](O)/C=C/C[C@H](C)CC(=O)O1 | 99.5% (inactive)
10 | Cc1ccc(C(=O)Nc2ccc(CN3CCN(C)CC3)c(C(F)(F)F)c2)cc1C#Cc1cncc2ncccc12 | 37.3% (inactive)
11 | CCc1ccc(CCC(=O)Nc2ncc(Cc3cc(Cl)ccc3Cl)s2)o1 | -23% (active)
12 | Cc1ccc(C2=Nc3c(N)ncnc3NC(c3cccc(Nc4ccnc5cc(C(F)(F)F)ccc45)c3)C2)cc1 (stereo not given) | 24.8% (inactive)
13 | Cc1nccc2c3ccc(OCc4cn(-c5ccccc5)nn4)cc3n(CCCc3ccccc3)c12 | 49% (inactive)
14 | COc1c(O[C@@H]2OC(CO)[C@H](O)[C@H](O)C2O)cc2oc3cc(O)c(CC=C(C)C)c(O)c3c(=O)c2c1CC=C(C)C (stereo not given in full) | 99.8% (inactive)
15 | CC(C)(c1ccc(OCC(O)CNCc2ccco2)cc1)c1ccc(OCC(O)CNCc2ccco2)cc1 (stereo not given) | 98.1% (inactive)
16 | O=C(O)C1CN(c2cccc(Cl)c2)N(c2cccc(Cl)c2)C1=O (stereo not given) | 78.7% (inactive)
17 | CN1C(=O)/C(=C/c2ccc(C(=O)Nc3ncc(Cc4ccc(Cl)cc4)s3)cc2)SC1=S | 25.2% (inactive)
18 | Brc1cccc(-c2cc(-c3ccc4nccnc4c3)[nH]n2)c1 | 22.9% [25 µM] (inactive)
19 | COc1ccc2ccccc2c1/C=N/N1CCCCC1 | 113% (inactive)
20 | O=C(N/N=C/c1ccccc1SSc1ccccc1/C=N/NC(=O)c1ccccc1)c1ccccc1 | 51.9% (inactive)
21 | CC(C)(O)c1cncc(-c2ccc3ncnc(NCc4ccccc4)c3c2)c1 | 64.8% (inactive)
22 | O=C(Nc1ccc(N2CCNCC2)cc1)c1[nH]ncc1Nc1cc(C2CC2)ncn1 | 49.2% (inactive)
23 | CCCCN1C(=O)/C(=c2\sc3n(c2=O)C2C(NN=3)N(CC)C(=O)N2CC)c2cc(C)ccc21 (stereo not given) | 65.4% (inactive)
24 | COc1ccc(C(=O)C(CN(C)C)CN(C)C)cc1 | -66.4% (active)
25 | NC(CCl)=NCCC[C@H](N)C(=O)O | 91.8% (inactive)
26 | COc1cc2ccccc2cc1C(=O)NC(=S)Nc1ccc(-c2nc3ccccc3[nH]2)cc1 | 90.2% (inactive)
27 | O=C(Nc1cccc(C2=NCCN2)c1)c1ccc(N=Nc2ccc(C(=O)Nc3cccc(C4=NCCN4)c3)cc2)cc1 | 6.96% (active)
28 | Cc1ccc2sc3c(NCCCN)nc4ccccc4c3c(=O)c2c1 | -6.52% (active)
29 | O=C(O)CCCCSCCCCC(=O)O | 95.3% (inactive)
30 | Cc1oc2ccc(O)c(CN3CCCCCC3)c2c1C(=O)Nc1ccc(C(F)(F)F)cc1 | 5.74% (active)
